From PubChem BioAssay AID1671190 (National Center for Advancing Translational Sciences (NCATS), 2021)
The campaign covered roughly 580,000 compounds. About 6,100 (1.1%) were called active. Where a call stands in place of a potency, no number is given. Roughly 15% stayed inconclusive and do not appear here. Calls follow the shape of the dose curve; as a rule, active = well fitted inhibition curve with a large enough effect; inconclusive = small, poorly fitted or top-dose-only effect, or another doubt; inactive = no such curve, though single readings can be large or run the other way. For the sample, actives were picked, then their nearest neighbours and some compounds at random.

These compounds were tested against Polyunsaturated fatty acid lipoxygenase ALOX12 (Homo sapiens) (UniProt P18054) (assay: Primary qHTS assay for inhibitors of human arachidonate 12S-lipoxygenase (ALOX12): Round 2). Settings: purified 12hLO, xylenol orange hydroperoxide absorbance; series mostly up to 108 µM.
Excerpt: Assay Provider: Theodore R. Holman Ph.D. University of California, Santa Cruz, California Human lipoxygenase 12hLO is a member of the closely related lipoxygenase family of enzymes which catalyze the site-specific oxidation of arachidonic acid to various hormone precursor molecules and as such is a candidate for drug development in a variety of disease areas, such as cancer and inflammation. Inhibition of 12hLO activity was screened by utilizing arachidonic acid as a substrate. The extent of hydroperoxide product formation was measured by a secondary chromogenic reaction in which xylenol orange (XO, Sigma-Aldrich, cat. number 39,818-7) reacts with the ferric ions produced from the reaction between the hydroperoxide and ferrous ions. The Fe (III)-XO complex is characterized with red-shifted absorbance at 560 nm. A purified preparation of human 12hLO was supplied by Dr. Holman laboratory, University of California, Santa Cruz.
PROTOCOL TABLE SEQUENCE No. (e.g., 1, 2, 3, etc.); […] (e.g., Cells, Incubation, Reagent, etc.); VALUE; DESCRIPTION 1; Enzyme; 3 uL; 150 nM 12hLO enzyme solution dispensed in 1536-well Greiner black, clear bottom plates. 2; Compound; 23 nL; compounds and controls were added. 3; Incubate; 15 min; room temperature. 4; Substrate; 1 uL; 40 uM arachidonic acid (final concentration). 5; Incubate; 30 min; room temperature. 6; Reagent; 4 uL; Fe-XO solution was added to each well. 7; Incubation; 30 min; room temperature 8; Detector; absorbance; Read 1 at 405 nm absorbance using ViewLux (Perkin-Elmer) CCD imager. 9; Detector; absorbance; Read 2 at 573 nm absorbance using ViewLux (Perkin-Elmer) CCD imager. NOTES (numbers refer to sequence above) 1; 150 nM 12hLO (final concentration) in buffer solution (25 mM Hepes, 0.01% Triton X-100, pH 7.0) was dispensed in columns 1, 2, 5-48. Column 1 is neutral (100% activity). Buffer only was dispensed in columns 3 and 4 as no enzyme negative controls. The plates were covered with metal lids with gas-exchange holes. 2; Compounds were pin transferred via a Kalypsys Pin Tool (Wako USA) in column 5-48. Control compound was transferred in column 2, titration of nordihydroguaiaretic acid (NDGA, Sigma-Aldrich, N5023) with top concentration of 20 mM in DMSO then 1:3 dilution in duplicate. Dilution factor of 23 nL into 4 uL final assay volume. 3; Covered assay plates were incubated for 15 min at room temperature. 4; Substrate was added to start the reaction; 40 uM arachidonic acid (Sigma-Aldrich, St. Louis, MO) was dispensed throughout the plate. 6; Chromogenic detection reagent solution (divalent iron/xylenol orange, Fe-XO) was added to each well: 200 uM xylenol orange, 300 uM ferrous ammonium sulfate prepared freshly in 50 mM sulfuric acid. 8, 9; Two absorbance readouts were obtained at 405 nm and at 573 nm using a ViewLux high-throughput CCD plate imager (Perkin-Elmer). The 573 to 405 (Read 2 / Read 1) absorbance ratio was used to compute reaction progress.
Potency is read from the fitted curve at half-maximal effect.

Chain of Polyunsaturated fatty acid lipoxygenase ALOX12 (Homo sapiens) (P18054 whole entry, looked up): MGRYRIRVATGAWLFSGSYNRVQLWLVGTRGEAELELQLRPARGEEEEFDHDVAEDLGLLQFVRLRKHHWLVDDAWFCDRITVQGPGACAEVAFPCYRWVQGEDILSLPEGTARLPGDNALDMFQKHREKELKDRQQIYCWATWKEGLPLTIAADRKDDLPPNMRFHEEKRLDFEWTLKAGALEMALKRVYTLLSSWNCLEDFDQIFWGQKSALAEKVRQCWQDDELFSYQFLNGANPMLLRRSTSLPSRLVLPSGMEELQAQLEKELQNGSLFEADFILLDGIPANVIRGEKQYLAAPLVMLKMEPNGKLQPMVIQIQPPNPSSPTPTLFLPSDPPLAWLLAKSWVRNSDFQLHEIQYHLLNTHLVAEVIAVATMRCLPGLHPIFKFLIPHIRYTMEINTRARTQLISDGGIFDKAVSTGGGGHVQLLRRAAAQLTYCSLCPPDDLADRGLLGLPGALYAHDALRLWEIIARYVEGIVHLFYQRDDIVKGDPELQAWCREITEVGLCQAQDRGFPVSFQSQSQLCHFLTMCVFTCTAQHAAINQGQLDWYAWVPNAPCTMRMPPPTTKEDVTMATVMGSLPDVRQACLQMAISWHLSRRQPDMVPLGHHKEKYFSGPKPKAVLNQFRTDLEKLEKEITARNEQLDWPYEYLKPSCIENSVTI

Row | Compound | Potency
1 | COc1cccc(C(=O)N2CCc3nc(C4CC4)nc(-c4ccc(Cl)cc4)c3C2)c1 | 10 µM (active)
2 | O=C(NC1CCCC1)c1csc(C(O)c2cccc(Cl)c2)n1 (stereo not drawn) | inactive
3 | CCOc1ccc(NC(=O)c2ccc(Cl)cc2)c2cccnc12 | inactive
4 | COc1ccccc1CNC(=O)c1cc(-c2cc(Cl)ccc2C)n[nH]1 | inactive
5 | CC1CCN(c2nc3ccccc3nc2C(C#N)S(=O)(=O)c2cccc(Cl)c2)CC1 (stereo not drawn) | 11.2 µM (active)
6 | Cc1cccc(NC(NC(=O)C(C)C)(C(F)(F)F)C(F)(F)F)c1 | inactive
7 | CC(=O)OCC1(COC(C)=O)COCC(COC(C)=O)(COC(C)=O)C1=O | inactive
8 | Cc1ccc(S(=O)(=O)N2CCOCC2)cc1NC(=O)c1ccncc1 | inactive
9 | Clc1ccc2oc([C@H]3CCN(Cc4ccccc4)C3)nc2c1 | inactive
10 | O=C(OCc1cc(Cl)c2c(c1)OCCCO2)C12CC3CC(CC(Cl)(C3)C1)C2 | inactive
11 | CCN(CC)c1nc2ccccc2nc1C(=O)Nc1cc(OC)ccc1OC | inactive
12 | C=CCn1c(N2CCC(C(N)=O)CC2)nc2c1c(=O)[nH]c(=O)n2C | inactive
13 | Cc1ccccc1NC(=O)c1cc2cc([N+](=O)[O-])ccc2oc1=O | inactive
14 | Cc1ccc(C(NC(=O)C2CCN(CCOc3ccc(Cl)cc3Cl)CC2)c2ccccn2)cc1 (stereo not drawn) | 56.2 µM (active)
15 | COc1ccc(C2C(=O)N(C3CCCCCC3)CC(=O)N2CCc2ccc(Cl)cc2)cc1OC (stereo not drawn) | inactive
16 | COc1ccccc1-c1cnc(Nc2ccncc2)c2c1CCO2 | inactive
17 | COc1cc(Cl)c(C)cc1NC(=O)[C@@H]1CCCN1C(=O)c1cccs1 | inactive
18 | CC(C)(C)CC(C)(C)NCc1ccco1 | inactive
19 | COc1ccc(CCn2c(NC3CCCCC3)nc3c2c(=O)[nH]c(=O)n3C)cc1 | inactive
20 | CCc1ccc(Nc2n[n+](-c3ccccc3)c(-c3cccc(Cl)c3Cl)s2)cc1 | 39.8 µM (active)
21 | COc1ccccc1-c1nnc(SCC(N)=O)o1 | inactive
22 | CCOC(=O)c1sc(=S)n2c1[nH]c(=O)c1ccc(C(=O)OC)cc12 | 15.8 µM (active)
23 | CCN(CC)C(=O)[C@@H](C)C1CC[C@@]2(C)Cc3sc(N)nc3[C@@H](C)[C@@H]2[C@H]1O (stereo partly drawn) | inactive
24 | O=C(NCC1CCCCO1)C1(Oc2ccc(Cl)cc2)CCNCC1 (stereo not drawn) | inactive
25 | Cc1ccccc1NC(=O)CSc1nnc(C)n1-n1cccc1 | inactive
26 | Cc1nc(-c2ccc(OC(F)(F)F)cc2)sc1C(=O)N1CCCC1 | inactive

Row | Compound | Potency
27 | CCC(=O)N1N=C(c2ccc(OC)cc2)CC1c1cn(-c2ccccc2)nc1-c1cccs1 (stereo not drawn) | inactive
28 | O=C(NC1CCCc2c1[nH]c1ccc(F)cc21)c1n[nH]c2c1CCCC2 (stereo not drawn) | inactive
29 | N#CCCN1CCC(c2ccccc2)C1 (stereo not drawn) | inactive
30 | CN(Cc1ccccc1)C(=O)C[C@@H]1CCNC[C@@H]1Cc1cc(-c2ccc(C(C)(C)C)cc2)on1 | 25.1 µM (active)
31 | COc1cc(CNCCSc2nnnn2C)ccc1OCc1c(F)cccc1Cl | inactive
32 | CN(C)C[C@@H]1CN(C)C[C@H]1NS(=O)(=O)c1cccc(C(F)(F)F)c1 | inactive
33 | COc1ccccc1NC(=O)C(=O)NCc1ccccc1 | inactive
34 | N#Cc1cccc(NC(=O)CSc2nnc(Cc3ccccc3)o2)c1 | inactive
35 | O=S(=O)(c1ccc2nc(N3CCN(c4cccc(Cl)c4)CC3)ccc2c1)N1CCCCC1 | inactive
36 | CCCc1c(C)nc(Nc2nc(C)c3ccc(C)cc3n2)[nH]c1=O | inactive
37 | CC/C(=C(/c1ccccc1)c1ccc(OCC[N+](C)(C)C)cc1)c1ccccc1 | 44.7 µM (active)
38 | O=C(c1cc2ccccc2oc1=O)N(Cc1ccccc1)c1cccc([N+](=O)[O-])c1 | inactive
39 | CNCCC(F)(F)F | 15.8 µM (active)
40 | O=C(Nc1ccc(F)c(F)c1)c1nc2ccccc2nc1N1CCOCC1 | inactive
41 | CC(C)Oc1ccc(NC(=O)c2ccc(Cl)cc2)cc1 | inactive
42 | O=C(Nc1ccc2nc(N3CCCC3)sc2c1)c1ccc(F)cc1 | inactive
43 | COc1cc(C2CC(=O)N3CN(Cc4ccccc4)CSC3=C2C#N)ccc1OCc1ccccc1 (stereo not drawn) | 14.1 µM (active)
44 | O=C(c1ccccc1)c1cccn1CC(=O)N1CCN(c2ccc(F)cc2)CC1 | inactive
45 | COc1ccc(S(=O)(=O)N2CCN(Cc3ncc(-c4ccc(F)cc4)o3)CC2)cc1 | inactive
46 | Cc1ccsc1C1C(C#N)=C(N)OC2=C1C(=O)CC(C)(C)C2 (stereo not drawn) | inactive
47 | Cc1nn(Cc2cccc(F)c2)c(C)c1NS(=O)(=O)c1c(C)nn(C)c1C | inactive
48 | O=C(Cc1ccc(F)cc1)N1CCC(n2cc(-c3nc(-c4ccccc4)no3)nn2)CC1 | inactive
49 | O=C1Cc2cc(-c3csc(Nc4ccc(F)cc4)n3)ccc2N1 | inactive
50 | Cc1cccc(CN2CCN(C3CN(Cc4cn(Cc5cc(C)cc(C)c5)nn4)S(=O)(=O)C3)CC2)c1 (stereo not drawn) | inactive
51 | CC1CCCN(CC(=O)Nc2oc3ccccc3c(=O)c2-c2ccccc2)C1 (stereo not drawn) | inactive
52 | CCNC(=S)NC1CC(C)(C)NC(C)(C)C1 | inactive

Row | Compound | Potency
53 | COc1cc(NS(=O)(=O)c2ccc(N/C=C(\C=O)c3nc4cc(Cl)ccc4o3)cc2)nc(OC)n1 | 22.4 µM (active)
54 | Fc1ccccc1COc1ccc(-c2nnco2)cc1 | inactive
55 | COC(=O)c1cc(C)nc2c1c(=O)n(Cc1cccc(Cl)c1)c(=O)n2-c1ccccc1 | inactive
56 | Cc1ccc(NS(=O)(=O)c2cccc(C(=O)N(C)C(C)c3nc4ccccc4s3)c2)cc1 (stereo not drawn) | inactive
57 | COC(=O)c1ccc(OCc2cccc(C#N)c2)c(OC)c1 | inactive
58 | CCn1nc(C(=O)Nc2ccccn2)c2ccccc2c1=O | inactive
59 | Cc1cc2nc(-c3ccco3)c(Cc3cccc(F)c3)n2c(C)c1Br | 11.2 µM (active)
60 | CC(C)Oc1ccc(C(O)(CC[N+](C)(C)C)C2CCCCC2)cc1 (stereo not drawn) | 11.2 µM (active)
61 | CCN(CC(=O)NC(=O)NCC(C)C)C1CC1 | inactive
62 | O=C1COc2ccc(Nc3ccccc3F)nc2CN1Cc1ccccc1F | inactive
63 | COC(=O)C1=C(C)Nc2nc3ccccc3n2C1c1cc(OC)c(O)c(OC)c1 (stereo not drawn) | inactive
64 | O=C(CSc1ccncc1)N1CCCC(O)(CN2CCCC2)C1 (stereo not drawn) | 25.1 µM (active)
65 | CC(C)C(=O)N(Cc1ccc2cc[nH]c2c1)C1CC1 | inactive
66 | CC1CC(=S)Nc2ccccc2N1Cc1ccccc1 (stereo not drawn) | 44.7 µM (active)
67 | CN(Cc1cccs1)C(=O)C1CCC1 | inactive
68 | Cc1nc(C)c(C(=O)N2CCCC(C(=O)NCc3ccccc3)CCNC(=O)CC2)s1 (stereo not drawn) | inactive
69 | COc1cc(/C=N/Nc2ccc(C)cc2)cc(Br)c1O | 10 µM (active)
70 | O=C(c1ccccc1F)N1CCC(c2nn(-c3ccc(Cl)cc3)c(=O)[nH]2)CC1 | 31.6 µM (active)
71 | O=C(Nc1ccccc1NS(=O)(=O)c1cccs1)c1ccc([N+](=O)[O-])cc1 | inactive
72 | C=CCNC(=O)COc1coc(CN2CCN(Cc3ccccc3)CC2)cc1=O | inactive
73 | CCNC(=O)[C@@H]1CCCN1[C@@H](C(=O)NC)c1ccccc1OC | inactive
74 | CN(c1ccccc1)c1cc(=O)c2ccnc(-c3ccc(CO)cc3)c2o1 | inactive
75 | N#Cc1ccc(C(C(=O)NCc2ccccc2)n2c(=O)c(-c3ccco3)nc3ccccc32)cc1 (stereo not drawn) | 17.8 µM (active)
76 | Cn1nnnc1SCCNCc1ccc(Cl)c(Cl)c1 | inactive
77 | CCCCCCN1CCN(C2CN(Cc3cn(Cc4ccc(F)cc4)nn3)S(=O)(=O)C2)CC1 (stereo not drawn) | inactive
78 | CCc1cccc(NC(=O)CC(C)C)c1 | inactive

Row | Compound | Potency
79 | CC(C)Nc1nc(N(c2ccccc2)c2ccccc2)nc(-n2ccnc2)n1 | inactive
80 | CCCCn1c2ccccc2c2nnc(SCc3ccc(F)cc3)nc21 | inactive
81 | O=c1onc(-c2cccs2)n1Cc1ccccc1 | inactive
82 | Oc1c(Br)cc(/C=N/NC(=S)NCC2CCCO2)cc1Br (stereo not drawn) | inactive
83 | CCN1C(=O)[C@@H]2[C@@H](c3ccc(-c4ccc(OC)cc4)c(OC)c3)N3CCC[C@@]3(C(=O)OC)[C@@H]2C1=O | inactive
84 | Cc1ccc(NC(=O)CN2c3ccccc3CC2C)c(Cl)c1 (stereo not drawn) | inactive
85 | COc1ccc(-n2c(-c3ccc(OC)c(OC)c3)n[nH]c2=S)cc1 | 17.8 µM (active)
86 | CCCCCCc1cc2c3c(c(=O)oc2cc1OCC(=O)C(C)(C)C)CCCC3 | inactive
87 | Cc1cccc(Cn2c(=O)n(CCC(=O)NCCc3ccc(Cl)cc3)c(=O)c3sccc32)c1 | inactive
88 | CC(C)Oc1ccc(C(=O)NC(C)(C)CO)cc1 | inactive
89 | COc1cc(/C=N/O)ccc1O | inactive
90 | CCc1cccc(NC(=O)c2cccc(S(=O)(=O)N3CCOCC3)c2)c1 | inactive
91 | O=C(Cc1cccc2ccccc12)NCCc1cccc2cccnc12 | inactive
92 | O=C(Nc1cnc(-c2cccc(Cl)c2)nc1)c1ccc(F)cc1 | inactive
93 | COc1ccc(CC/C(C)=N/O)cc1 | inactive
94 | CCOc1cc(C2c3c(-c4c(C)cc(C)cc4O)n[nH]c3C(=O)N2CCO)ccc1O (stereo not drawn) | inactive
95 | CCc1cccc(C)c1NC(=O)Cn1ccn(-c2ccccc2)c(=O)c1=O | inactive
96 | C=CCSc1nc2c(c(=O)[nH]c(=O)n2C)n1Cc1cccc(C)c1 | inactive
97 | Cc1cccc(-c2nc(SCc3ccc(Br)cc3)n3[nH]c(=O)cc3n2)c1 | inactive
98 | O=C(c1ccco1)N1CCN=C1SCc1cccc(Cl)c1 | inactive
99 | CN(c1ccccc1)S(=O)(=O)c1ccc(NC(=O)COc2ccccc2)cc1 | inactive
100 | CCCCN1CC(C(=O)Nc2ccc(C(=O)Nc3ccccc3F)cc2)CC1=O (stereo not drawn) | inactive
101 | Cc1cccc(NC(=O)c2cccc(C(=O)Nc3cccc(C)c3C)n2)c1C | 3.16 µM (active)
102 | COc1ccccc1C(=O)N1CCCN(CCc2ccccc2)c2ccccc21 | inactive
103 | O=C(CSc1nnc(-c2ccc(Cl)cc2)o1)N1CCC(c2ccccc2)=N1 | inactive
